This is part of a sample that, as a whole, favours compounds with a hit. Of some 83,000 tested, about 20% had one in any assay.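 Assay: single dose, 48 h. Readout: percent growth (0 = no net growth; negative = cell death). Active: <10.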 Unmarked numbers belong to inactive results. Calls of active or inactive are those of the source.
System: UO-31 renal
Assay: NCI-60 one-dose screen, 48 h (100 = growth as untreated, 0 = no growth, -100 = all killed)
Conditions: 10 µM unless noted

| Structure (SMILES) | growth |
| --- | --- |
| CCCCCCCC/C=C\CCCCCCCCOc1ccccc1CCOP(=O)(O)OCC[N+](C)(C)C | 65% |
| CCN1C(=S)N(CC)C2Nn3c(s/c(=C4\C(=O)N(C)c5ccccc54)c3=O)=NC21 (stereo not drawn) | 37.2% |
| O=C(CNC(=O)c1cccc2ccccc12)Nc1ccccc1Oc1ccccc1 | 33.8% |
| CN(C)C/C=C/C(=O)Nc1cc2c(Nc3ccc(F)c(Cl)c3F)ncnc2cc1OCCOC(F)F | 4.31% (active) |
| CC(C)C(C(=O)CCN(C)C)c1ccc(Cl)cc1 (stereo not drawn) | 93.3% |
| CCN1C(=O)/C(=c2\sc3n(c2=O)C2C(NN=3)N(CC)C(=S)N2CC)c2ccccc21 (stereo not drawn) | 81.2% |
| ClC1=C(Cl)C(Cl)=C(Cl)C1=Cc1ccc(Cl)cc1Cl | -81.8% (active) |
| CC(C)CCC[C@@H](C)[C@H]1CC[C@H]2[C@@H]3CC[C@H]4C/C(=N/O)CC[C@]4(C)[C@H]3CC[C@]12C | 94.3% |
| COc1ccc(/C=c2\sc3n(c2=O)C2C(NN=3)N(C)C(=O)N2C)cc1 (stereo not drawn) | 46.4% |
| COc1ccc(OC)c(/C=C2\Oc3cc(OCCN4CCCC4)ccc3C2=O)c1 | 74.1% |
| CCCCCC/C=C\CCCCCCCCOc1ccc(CCOP(=O)(O)OCC[N+](C)(C)C)cc1 | 83.2% |
| CCN1C(=O)N(CC)C2C1NN=c1s/c(=C3\C(=O)N(C4CCCC4)c4ccccc43)c(=O)n12 (stereo not drawn) | 37.2% |
| CN(C)c1nc(N)c(N=O)c(N)n1 | 101% |
| C/C(=N\NC(=O)CC#N)c1cc2cc(Cl)ccc2o1 | 108% |
| COc1cc(C2CC(c3c(C)[n+]([O-])c4ccccc4[n+]3[O-])=NN2)cc(OC)c1OC (stereo not drawn) | 94.6% |
| COc1ccc(NC(=S)/N=c2\oc3c(OC)cccc3cc2-c2cc3ccccc3[nH]2)cc1 | 95.2% |
| COc1cc(/C=C/C(=O)c2ccccc2O)ccc1OCCCOc1cc2c(cc1OC)C(=O)N1CCC[C@H]1C=N2 | -54.5% (active) |
| O=C1CCC/C=C\C[C@H]2C=CC(=O)/C2=C/C[C@H](C/C=C\CC(F)(F)F)O1 | -93% (active) |
| CC(C)(C)c1cc(-c2nc3ccc(N4CCN(CCO)CC4)cc3[nH]2)cc(C(C)(C)C)c1O | 72.4% |
| C=C1C(=O)O[C@H]2[C@H]1CC/C(Cn1cc(-c3ccsc3)nn1)=C\CC[C@@]1(C)O[C@@H]21 | -91.5% (active) |

| Structure (SMILES) | growth |
| --- | --- |
| C#CCN1C(=O)/C(=c2\sc3n(c2=O)C2C(NN=3)N(CC)C(=O)N2CC)c2ccccc21 (stereo not drawn) | 40.1% |
| COc1cccc2cc(-c3cc4ccccc4[nH]3)/c(=N/C(=S)Nc3ccccc3)oc12 | 81.5% |
| Cc1ccc(S(=O)(=O)OCC(=O)Nc2ccc(C(=O)O)c(O)c2)cc1 | 53% |
| CCCCCCCCCN1C(=O)/C(=c2\sc3n(c2=O)C2C(NN=3)N(CC)C(=O)N2CC)c2ccccc21 (stereo not drawn) | 53.4% |
| Cc1oc2nc[nH]c(=O)c2c1C(=O)/C=C/c1ccc(Cl)cc1Cl | 67.6% |
| C#CCN1C(=O)/C(=c2\sc3n(c2=O)NC2C(N=3)N(CC)C(=O)N2CC)c2ccccc21 (stereo not drawn) | 47.9% |
| CCN(Cc1ccc(CN(CC)C(=O)C(Cl)(Cl)Cl)cc1)C(=O)C(Cl)(Cl)Cl | 78.7% |
| COc1cc(C(=O)N2CCN(C(=O)c3ccco3)CC2)c(N)cc1OCc1ccccc1 | 41.9% |
| CCN1C(=O)N(CC)C2Nn3c(s/c(=C\c4cccc(F)c4)c3=O)=NC21 (stereo not drawn) | 65.1% |
| COc1ccc(NC(=O)/N=c2\oc3c(OC)cccc3cc2-c2cc3ccccc3[nH]2)cc1 | 90.4% |
| O=c1[nH]c(CN2CCN(c3ccccc3F)CC2)nc2sc3c(c12)CCC3 | 95.2% |
| O=C(CSc1nc(-c2ccc(Cl)cc2)cn1-c1ccc(Cl)cc1)c1ccc(Br)cc1 | 45.5% |
| CCCCNc1nnc(-c2cc(-c3cc4ccccc4o3)nn2-c2ccccc2)o1 | 71.3% |
| COc1cc2oc(-c3cccc(NC(=O)Nc4ccc5c(c4)OCO5)c3)cc(=O)c2c(OC)c1OC | 17.8% |
| CCN1C(=O)N(CC)C2Nn3c(s/c(=C4\C(=O)N(C5CCCC5)c5ccccc54)c3=O)=NC21 (stereo not drawn) | 51.7% |
| NC(N)=NC(N)=Nc1ccccc1-c1ccccc1 | 99.3% |
| C=CC(=O)N[C@H](/C=C/C(=O)OCC)Cc1ccc(-c2cc(Cl)cc(Cl)c2)cc1 | 56.7% |
| CCN1C(=O)N(CC)C2C1NN=c1s/c(=C\c3ccccn3)c(=O)n12 (stereo not drawn) | 43.8% |
| C/C1=C\CCC2(C)OC2CC2CCC(C)(O)C(CC1)C2(C)C (stereo not drawn) | 99.2% |

System: TK-10 renal
Assay: as above
Conditions: 10 µM unless noted

| Structure (SMILES) | growth |
| --- | --- |
| CCCCCCCC/C=C\CCCCCCCCOc1ccccc1CCOP(=O)(O)OCC[N+](C)(C)C | 1.11% (active) |
| CCN1C(=S)N(CC)C2Nn3c(s/c(=C4\C(=O)N(C)c5ccccc54)c3=O)=NC21 (stereo not drawn) | 96.9% |
| O=C(CNC(=O)c1cccc2ccccc12)Nc1ccccc1Oc1ccccc1 | 19.8% |
| CN(C)C/C=C/C(=O)Nc1cc2c(Nc3ccc(F)c(Cl)c3F)ncnc2cc1OCCOC(F)F | 9.78% (active) |
| CC(C)C(C(=O)CCN(C)C)c1ccc(Cl)cc1 (stereo not drawn) | 101% |
| CCN1C(=O)/C(=c2\sc3n(c2=O)C2C(NN=3)N(CC)C(=S)N2CC)c2ccccc21 (stereo not drawn) | 133% |
| ClC1=C(Cl)C(Cl)=C(Cl)C1=Cc1ccc(Cl)cc1Cl | -5.11% (active) |
| CC(C)CCC[C@@H](C)[C@H]1CC[C@H]2[C@@H]3CC[C@H]4C/C(=N/O)CC[C@]4(C)[C@H]3CC[C@]12C | 105% |
| COc1ccc(/C=c2\sc3n(c2=O)C2C(NN=3)N(C)C(=O)N2C)cc1 (stereo not drawn) | 54.8% |
| COc1ccc(OC)c(/C=C2\Oc3cc(OCCN4CCCC4)ccc3C2=O)c1 | 110% |
| CCCCCC/C=C\CCCCCCCCOc1ccc(CCOP(=O)(O)OCC[N+](C)(C)C)cc1 | 23.5% |
| CCN1C(=O)N(CC)C2C1NN=c1s/c(=C3\C(=O)N(C4CCCC4)c4ccccc43)c(=O)n12 (stereo not drawn) | 24.4% |
| CN(C)c1nc(N)c(N=O)c(N)n1 | 110% |
| C/C(=N\NC(=O)CC#N)c1cc2cc(Cl)ccc2o1 | 114% |
| COc1cc(C2CC(c3c(C)[n+]([O-])c4ccccc4[n+]3[O-])=NN2)cc(OC)c1OC (stereo not drawn) | 122% |
| COc1ccc(NC(=S)/N=c2\oc3c(OC)cccc3cc2-c2cc3ccccc3[nH]2)cc1 | 96% |
| COc1cc(/C=C/C(=O)c2ccccc2O)ccc1OCCCOc1cc2c(cc1OC)C(=O)N1CCC[C@H]1C=N2 | -27.9% (active) |
| O=C1CCC/C=C\C[C@H]2C=CC(=O)/C2=C/C[C@H](C/C=C\CC(F)(F)F)O1 | -33.6% (active) |
| CC(C)(C)c1cc(-c2nc3ccc(N4CCN(CCO)CC4)cc3[nH]2)cc(C(C)(C)C)c1O | 87.6% |
| C=C1C(=O)O[C@H]2[C@H]1CC/C(Cn1cc(-c3ccsc3)nn1)=C\CC[C@@]1(C)O[C@@H]21 | -50.6% (active) |

| Structure (SMILES) | growth |
| --- | --- |
| C#CCN1C(=O)/C(=c2\sc3n(c2=O)C2C(NN=3)N(CC)C(=O)N2CC)c2ccccc21 (stereo not drawn) | 39.7% |
| COc1cccc2cc(-c3cc4ccccc4[nH]3)/c(=N/C(=S)Nc3ccccc3)oc12 | 102% |
| Cc1ccc(S(=O)(=O)OCC(=O)Nc2ccc(C(=O)O)c(O)c2)cc1 | 118% |
| CCCCCCCCCN1C(=O)/C(=c2\sc3n(c2=O)C2C(NN=3)N(CC)C(=O)N2CC)c2ccccc21 (stereo not drawn) | 71.1% |
| Cc1oc2nc[nH]c(=O)c2c1C(=O)/C=C/c1ccc(Cl)cc1Cl | 123% |
| C#CCN1C(=O)/C(=c2\sc3n(c2=O)NC2C(N=3)N(CC)C(=O)N2CC)c2ccccc21 (stereo not drawn) | 96.5% |
| CCN(Cc1ccc(CN(CC)C(=O)C(Cl)(Cl)Cl)cc1)C(=O)C(Cl)(Cl)Cl | 96.1% |
| COc1cc(C(=O)N2CCN(C(=O)c3ccco3)CC2)c(N)cc1OCc1ccccc1 | 107% |
| CCN1C(=O)N(CC)C2Nn3c(s/c(=C\c4cccc(F)c4)c3=O)=NC21 (stereo not drawn) | 109% |
| COc1ccc(NC(=O)/N=c2\oc3c(OC)cccc3cc2-c2cc3ccccc3[nH]2)cc1 | 42% |
| O=c1[nH]c(CN2CCN(c3ccccc3F)CC2)nc2sc3c(c12)CCC3 | -3.37% (active) |
| O=C(CSc1nc(-c2ccc(Cl)cc2)cn1-c1ccc(Cl)cc1)c1ccc(Br)cc1 | 93% |
| CCCCNc1nnc(-c2cc(-c3cc4ccccc4o3)nn2-c2ccccc2)o1 | 104% |
| COc1cc2oc(-c3cccc(NC(=O)Nc4ccc5c(c4)OCO5)c3)cc(=O)c2c(OC)c1OC | 56% |
| CCN1C(=O)N(CC)C2Nn3c(s/c(=C4\C(=O)N(C5CCCC5)c5ccccc54)c3=O)=NC21 (stereo not drawn) | 88.1% |
| NC(N)=NC(N)=Nc1ccccc1-c1ccccc1 | 108% |
| C=CC(=O)N[C@H](/C=C/C(=O)OCC)Cc1ccc(-c2cc(Cl)cc(Cl)c2)cc1 | 89.1% |
| CCN1C(=O)N(CC)C2C1NN=c1s/c(=C\c3ccccn3)c(=O)n12 (stereo not drawn) | 51.2% |
| C/C1=C\CCC2(C)OC2CC2CCC(C)(O)C(CC1)C2(C)C (stereo not drawn) | 97% |

Source: PubChem BioAssay (NCI)
